Compound activity deposited in PubChem by several laboratories.
NALP3 yeast inh: blocks the NALP3 inflammasome reconstituted in yeast. Yeast reconstituted NLRP3/ASC/caspase-1, beta-gal luminescence, 24 h. inhibition, % at 10 µM. 0.39% of 330,000 active. AID 2825;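 active = inhibition of 50% or more; inactive = inhibition below 50%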;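 also: plate controls were induced DMSO wells for no effect and uninduced yeast grown without galactose for full effect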
tim23-1 inh: inhibits growth of tim23-1 mutant yeast. S. cerevisiae tim23-1 growth, BacTiter-Glo luminescence, 24 h. inhibition, % at 20 µM. 1.3% of 330,000 active;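 active = growth inhibition of the mutant yeast at or above 50%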;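 also: temperature-sensitive mutant grown at 25 °C; plate controls were DMSO-treated mutant yeast for no effect and medium wells lacking yeast for full effect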
TIM10 inh: growth inhibitors of TIM10 yeast strain; S. cerevisiae TIM10 strain growth, BacTiter-Glo luminescence, 24 h; AID 463195; inhibition, % at 10 µM; 1.4% of 330,000 active;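 active = inhibition of 40% or more at the single tested concentration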;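 also: wild-type TIM10 isogenic control strain grown at permissive 25 °C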
tim10-1 inh: growth inhibitors of tim10-1 mutant yeast; S. cerevisiae tim10-1 ts strain growth, BacTiter-Glo, 24 h; inhibition, % at 20 µM; 2.2% of 330,000 active;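 active = inhibition of at least 40%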;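 also: mutant grown at 25 °C; 0% = DMSO wells with yeast and 100% = wells holding no yeast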
PfHsp90 yeast 2: reduces growth (ATP signal) of yeast expressing P. falciparum Hsp90 | S. cerevisiae expressing PfHsp90, BacTiter-Glo ATP, 48 h; yeast lacking PDR1 and PDR3 efflux regulators | inhibition, % at 9.4 µM | 0.32% of 310,000 active;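 active = every replicate shows inhibition above about 80%, whatever the replicate mean, limit read from the data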;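 also: 0% = DMSO neutral controls and 100% = 20 µM radicicol positive controls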
SKKanGAS inh: blocks kanamycin growth of S. pyogenes SKKanGAS strain; BacTiter-Glo, 6 h; inhibition, % at 7.5 µM; 1.3% of 300,000 active;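 active = mean replicate score, as percent of positive control median, at least 50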;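 also: strain carries kanamycin resistance gene driven by streptokinase promoter and grows in 40 µg/ml kanamycin; loss of luminescence reflects streptokinase promoter inhibition or plain growth inhibition; 0% = median of DMSO wells and 100% = positive control at its reference dose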
tim23-1 confirm: confirmation of tim23-1 mutant yeast growth inhibitors. shares compounds with tim23-1 inh. S. cerevisiae tim23-1 growth, BacTiter-Glo luminescence, 24 h. inhibition, % at 20 µM. 83% of 4,400 active. AID 463218;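 active = inhibition above about 39% in either of two replicate wells at 20 µM, limit read from the data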;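 also: temperature-sensitive tim23-1 mutant grown at 25 °C; 0% = DMSO wells with yeast and 100% = medium wells without yeast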
* marks the source's active call; other numbers are inactive results; . = no result given. Sampled rows, rich in hits. Any-hit rate of the full collection: about 4.6%.

SMILES | NALP3 yeast inh | tim23-1 inh | TIM10 inh | tim10-1 inh | PfHsp90 yeast 2 | SKKanGAS inh | tim23-1 confirm
C[C@@H]1CC=C[C@@H]2[C@H]1C(=O)N(Cc1ccccc1)[C@H]2c1ccccc1Br | . | 52.4* | 15.2 | 22.1 | -32.1 | . | 34.1
Cc1ccc(S(=O)(=O)n2nc(C)cc2C)cc1 | 0.0 | 3.0 | 1.2 | 18.4 | -33.7 | -5.0 | .
CC(C)CC(=O)Nc1ccccc1N1CCN(C(=O)c2ccccc2)CC1 | 10.5 | 76.3* | 4.0 | 13.4 | -0.5 | 13.9 | 7.2
N#C/C(=C\c1cccs1)C(=O)c1ccccc1Cl | 7.8 | 62.0* | 18.9 | 16.4 | . | 0.8 | 56.6*
CCCCCC(=O)NCc1c(C(F)(F)F)nn(C)c1N1CCOCC1 | 3.6 | 4.1 | -6.1 | 12.8 | . | 2.2 | .
O=C(c1cc(Br)c(Br)s1)N1CCc2ccccc2C1 | 7.0 | 51.6* | 27.3 | 1.6 | -11.3 | . | 53.4*
O=C(COC(=O)COc1cccc(Br)c1)Nc1c(Cl)cccc1Cl | -2.5 | 6.9 | 9.7 | 19.6 | -4.7 | -13.5 | .
Cc1cc(C)cc(OCC(O)CN2CC(C)OC(C)C2)c1 (stereo not given) | 28.7 | 1.9 | -61.1 | -64.0 | 10.7 | -11.9 | .
O=c1c2c(n3cnnc3n1C1CCCCC1)-c1ccccc1CC21CCCCC1 | -14.8 | 53.9* | 29.8 | 31.4 | -22.9 | 15.4 | 14.6
CCC(=O)NC(c1ccccc1OC)c1ccc2cccnc2c1O (stereo not given) | 15.8 | 8.5 | 19.6 | 33.1 | -94.4 | 22.7 | .
Cc1ccc(/C=N/n2c(COc3ccccc3)n[nH]c2=S)cc1 | 40.3 | 52.8* | 35.7 | 21.2 | -23.7 | 5.8 | 27.5
CCCCC(=O)NC(c1ccccc1)c1ccc2cccnc2c1O (stereo not given) | 7.9 | 66.3* | 6.7 | 10.9 | 114.8* | 16.3 | 57.5*
COc1ccccc1OCC(=O)N/N=C/c1c(O)ccc2ccccc12 | 24.8 | 59.1* | 29.8 | 36.3 | 5.3 | 32.4 | 55.1*
c1ccc(-c2cn3c4c(sc3n2)CCCC4)cc1 | 35.3 | 54.8* | 33.7 | 24.4 | 13.2 | -2.4 | 59.7*
O=C(NNc1nc(=O)c2cccnc2s1)c1ccccc1O | 2.9 | 13.2 | -6.9 | -16.6 | -138.8 | 42.3 | .
Cc1ccc(NC(=S)NC(=O)C2CCCC2)cc1C | 41.7 | 54.5* | 22.4 | 29.2 | 10.3 | 9.3 | 41.5*
O=C(/C=C/c1ccc2c(c1)OCO2)c1ccccn1 | 8.3 | 56.0* | 21.8 | 32.0 | 12.6 | 8.3 | 43.5*
CCc1nc(SCC(=O)NC2CC2)c2c(C)c(C)sc2n1 | 22.3 | 29.0 | -16.6 | 18.9 | -36.1 | 1.3 | .
CCN(CC)c1ccc2c(C)c(Cl)c(=O)oc2c1 | 26.1 | 50.3* | 27.0 | 9.4 | 12.3 | -20.4 | 52.8*
O=C(COC(=O)c1cc([N+](=O)[O-])ccc1N1CCOCC1)NCc1ccc(Cl)cc1Cl | 6.1 | 50.9* | 11.8 | 24.0 | 11.4 | 3.2 | 48.0*
CCCC(=O)NC(c1ccccc1)c1ccc2cccnc2c1O (stereo not given) | 11.5 | 58.1* | -7.9 | 25.8 | 113.3* | 21.8 | 60.2*
O=C(Nc1ccc(C(=O)N2CCCc3ccccc32)cc1)c1cccs1 | 23.0 | 51.9* | 7.4 | 4.1 | 3.5 | -0.2 | 44.3*
Cc1[nH][nH]c(=O)c1C(c1ccc(-c2ccc(Cl)c(Cl)c2)o1)c1c(C)[nH][nH]c1=O | 10.9 | 75.2* | -3.6 | 35.3 | 0.0 | 13.8 | 46.3*
O=C1OCCC1Sc1nc2ccccc2c(=O)n1Cc1ccc(F)cc1 (stereo not given) | 7.5 | 50.0* | 25.6 | 33.0 | -2.2 | 4.4 | 22.9
CC(C)(C)c1ccc(S(=O)(=O)N2CCN(c3ccccn3)CC2)cc1 | 7.2 | -11.4 | 4.7 | -1.7 | -26.1 | 16.7 | .
SMILES | NALP3 yeast inh | tim23-1 inh | TIM10 inh | tim10-1 inh | PfHsp90 yeast 2 | SKKanGAS inh | tim23-1 confirm
COc1ccc(S(=O)(=O)N2CCOC23CCN(S(=O)(=O)c2ccc(Cl)cc2)CC3)cc1 | -0.8 | 52.4* | 33.0 | 36.4 | . | 0.2 | 41.9*
O=C(N/N=C/c1ccc([N+](=O)[O-])o1)C1CC1 | 3.7 | 25.0 | 13.6 | 18.9 | -5.0 | 12.7 | .
COc1ccc(C)cc1Nc1nc(N)c2ccccc2n1 | 40.4 | -0.2 | 15.1 | -9.6 | -3.4 | -1.2 | .
COc1ccc(OC)c(C(=O)c2ccc(C(=O)Nc3cccc4ccccc34)cc2)c1 | 7.8 | -9.6 | -8.2 | 11.2 | -12.4 | 0.8 | .
Nc1ccc(Oc2ccc3nc(-c4ccccc4)c(-c4ccccc4)nc3c2)cc1 | -1.0 | 46.1 | 11.0 | 35.1 | -48.4 | 0.6 | .
Oc1ccc(Cl)cc1C=Nc1ccc2c3c(cccc13)CC2 | 30.6 | 62.8* | 26.7 | 13.9 | 5.1 | -1.7 | 61.9*
c1ccc(-c2cc3ccccc3cn2)cc1 | 30.2 | 50.6* | 8.4 | -9.3 | 5.6 | . | 75.4*
COc1cn(-c2ccccc2)nc1C(=O)Nc1ccc(C)cc1 | 26.1 | 50.4* | 29.6 | -51.1 | 25.7 | -8.5 | 39.2
O=C(N/C(=C\c1ccco1)C(=O)N1CCCC1)c1cccs1 | 7.0 | 51.6* | 10.5 | 8.9 | . | 2.8 | 3.1
COc1ccc(S(=O)(=O)N2CC(O)CC2C(=O)Nc2cccnc2)cc1 (stereo not given) | 8.6 | 2.4 | -7.9 | -2.3 | 2.3 | 30.8 | .
CCOC(=O)c1sc(NC(=O)c2cccs2)cc1C | 25.0 | 55.4* | 34.2 | 21.2 | 14.8 | 1.4 | 77.8*
O=C(COc1ccccc1)N/N=C/c1ccc([N+](=O)[O-])o1 | 14.7 | 53.7* | 30.8 | 39.0 | -13.9 | 19.7 | 75.2*
Cc1ccc(S(=O)(=O)NCCCN2CCCC2)cc1 | -4.0 | 0.3 | 7.1 | -8.9 | -16.4 | -2.0 | .
C=C1SC(Nc2c(C)cccc2C)=NC12CCCCC2 | 11.4 | 50.2* | 30.1 | 26.3 | 7.7 | 7.0 | 44.2*
O=C(O)c1ccc(CSc2nnc(-c3ccccc3)n2-c2ccccc2)cc1 | 5.2 | 2.9 | -1.0 | 18.0 | -1.9 | -5.2 | .
COc1cn(-c2ccccc2)nc1C(=O)Nc1ccccc1 | 26.5 | 19.4 | 17.8 | -10.9 | 2.2 | -5.9 | .
CCCCn1c(N)c(N(CC)C(=O)CCNC(=O)NC23CC4CC(CC(C4)C2)C3)c(=O)[nH]c1=O | 4.5 | 9.4 | 6.3 | 10.5 | 11.0 | -1.7 | .
Cc1ccc(/C=C2/SC(=S)N(C3CCCCC3)C2=O)o1 | -1.0 | 36.4 | 30.7 | 28.3 | -52.9 | -4.6 | .
NS(=O)(=O)c1ccc(CCNC(=O)c2cccc(S(=O)(=O)N3CCCC3)c2)cc1 | 22.0 | 0.4 | 7.0 | -1.4 | -25.9 | . | .
COc1cccc(NCc2cc3c(C(C)(C)C)nn(-c4ccccc4)c3[nH]c2=O)c1 | 9.6 | 70.3* | 36.4 | 36.1 | 44.0 | 14.2 | 59.3*
O=C(CN1C(=O)S/C(=C\C=C\c2ccccc2)C1=O)Nc1cccc(O)c1 | 21.6 | 31.1 | 23.3 | 23.1 | -25.1 | 8.4 | .
CCCCNC1=CC(=O)C(=O)c2ccccc21 | 8.8 | 55.3* | 21.8 | -3.1 | -9.8 | 1.3 | 55.6*
CCOc1ccccc1N/C(=C(/C(Cl)=C(Cl)Cl)[N+](=O)[O-])n1cncn1 | 4.5 | 19.3 | 17.4 | 14.8 | 2.8 | . | .
